Assay outcomes from PubChem.
HSF-1 act = HSF-1 activators, primary screen, NIH3T3-HGL cells, MG132 stress, luminescence, single point; actives 1.7% (n = 300,000); activation, % at 9 µM; NIH3T3-HGL HSF-1 luciferase reporter, 8 h; 100% = twice DMSO control signal;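 active = mean replicate activation of at least 50% with a set share of replicates each reaching 50%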;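 note: 0% = median of the neutral control wells and 100% = twice that signal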
LMP1 NFkB inh = EBV LMP1-driven NF-kappaB luciferase reporter inhibitors, primary screen, cell-based, luminescence, single point; LMP1-induced NF-kappaB luciferase reporter cells; inhibition, % at 12.5 µM; actives 0.69% (n = 350,000); AID 504558, 2011; in the data active = inhibition above about 41%;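 note: 0% = neutral control wells and 100% = reference inhibitor control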
HSF1 inh = HSF1 inhibitors in luciferase reporter cells, primary screen, cell-based, NIH3T3, luminescence. actives 0.77% (n = 300,000). AID 2098, 2009. activity change, negative = inhibition, % at 7.5 µM (by protocol). NIH3T3-HGL HSE-luciferase, MG132-induced, luminescence 8 h; active compounds read low;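 active = more than half of replicate wells show activity change below -50%, luminescence cut by over half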;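 note: luciferase reports HSF-1 transcriptional activity via heat shock element; 0% = median of DMSO wells and -100% = zero luminescence signal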
TROY signal inh = inhibitors of TROY-driven NF-kB signaling, primary screen, Q293 LMP1-TROYcd cells, NF-kB luciferase, uHTS | inhibition, % at 10 µM | Q293 LMP1-TROYcd NF-kB luciferase reporter, 4 h | AID 1347056, 2019 | actives 0.98% (n = 360,000);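 active = compounds whose plate-normalised and pattern-corrected inhibition of the luciferase reporter signal at the single screening dose is 50% or more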
HSP90 refold inh = HSP90 inhibitors, primary screen, cell lysate, luminescence; Heat shock protein HSP 90 (rabbit reticulocyte lysate; luciferase refolding); inhibition, % at 5.6 µM; Rabbit reticulocyte lysate, luciferase refolding luminescence, 3 h; actives 0.91% (n = 290,000);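 active = inhibition above the screen-wide mean plus 3 SD, computed separately per campaign, cut at about 16% in these data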;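 note: 0% = DMSO wells and 100% = 60 µM geldanamycin wells; inhibitors lower the luminescence because luciferase stays unfolded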
TWEAK Fn14 block = inhibitors of TWEAK-Fn14 signaling, primary screen, luciferase reporter cells, uHTS; TWEAK-stimulated Fn14 reporter cells, luciferase luminescence, 8 h; AID 1159606, 2016; inhibition, % at 10 µM; actives 2% (n = 360,000); in the data active = inhibition above about 50%
* = called active by the depositor; nt = no result given; ! = repeats disagree. A selection: hits, their analogues and other compounds. The true share with any hit is near 4.7%.

SMILES | HSF-1 act | LMP1 NFkB inh | HSF1 inh | TROY signal inh | HSP90 refold inh | TWEAK Fn14 block
Cc1cccc(C)c1-n1nnnc1C(c1cccs1)N1CCC2(CC1)C(=O)NCN2c1ccccc1 (stereo not drawn) | nt | nt | nt | -23 | nt | -29
COc1cc(C2NCc3ccccc3-n3cccc32)ccc1O (stereo not drawn) | 54* | -8 | 16 | 10 | -2 | -17
Cc1cc(N=Nc2ccccc2C)ccc1N | 17 | -26 | 17 | -96 | nt | 3
CCOc1ccc(NC(=O)CCNC(=O)N2C[C@H]3C[C@@H](C2)c2cccc(=O)n2C3)cc1 | -3 | 3 | -5 | 5 | -6 | -9
CN1CCN(c2ccc([N+](=O)[O-])c3cccnc23)CC1 | -67 | 1 | -57* | -42 | 3 | -32
CCOc1ccc(-c2cc(C)[n+](CCc3ccc(OC)c(OC)c3)c(-c3ccc(OCC)cc3)c2)cc1 | 2 | 10 | -1 | 53* | 5 | 7
C/C1=C\[C@@H](C)C/C=C/[C@H]2[C@@H]3O[C@]3(C)[C@@H](C)[C@H]3[C@H](Cc4c[nH]c5ccccc45)NC(=O)[C@]32C(=O)/C=C/C(=O)[C@@H]1O | 111* | 19 | 91 | -53 | 3 | -125
COC(=O)C1=C(c2ccc(F)cc2OCc2ccccc2)C[C@@H]2CC[C@H]1N2C(=O)NC(C)C | nt | 49* | nt | -7 | nt | 10
COc1ccc(SCC2CN(C)CCC2c2ccc(F)cc2)cc1 (stereo not drawn) | 67* | -11 | 34 | -8 | nt | 0
COc1ccc(N2C(=O)NC(=O)/C(=C/c3ccc([N+](=O)[O-])s3)C2=O)cc1 | 64* | nt | 21 | -16 | 0 | 7
Cc1ccc(S(=O)(=O)N2Cc3cc(-c4ccccc4)ccc3-n3nncc3C2)cc1 | nt | nt | nt | 3 | nt | -2
O=C1NC(=O)C(=Cc2ccc(Cl)cc2)C(=O)N1 | nt | nt | nt | -7 | nt | 0
CN(C)C(=O)Oc1cccc(-c2cn3cc(Cl)ccc3n2)c1 | 30 | -14 | 19 | -62 | 6 | -8
CC1(C)CN=C(Nc2nc3ccccc3s2)S1 | 54* | -37 | 25 | -25 | 12 | -18
CC(=O)OC1(C)CC(C)C(=O)C(C(O)CC2CC(=O)NC(=O)C2)C1 (stereo not drawn) | nt | 89* | nt | 86* | nt | 103*
C[CH2][Hg][S]c1ccccc1C(=O)O | nt | -13 | nt | 25 | nt | 92*
Cc1ccc(OC(=O)N(C)C[C@@H]2OCc3cnnn3CCCC(=O)N([C@@H](C)CO)C[C@H]2C)cc1 | nt | -3 | nt | -6 | nt | -10
COc1ccc(CN(CCc2c[nH]c3ccccc23)Cc2ccc(OC)cc2)cc1 | nt | 2 | nt | -21 | nt | -15
CCCCn1c(N)c(C(=O)OCCOC)c2nc3ccccc3nc21 | -1 | nt | -2 | 3 | 0 | 3
CCOC(=O)c1ccc(N=C(C)c2c(O)[nH]c(=O)[nH]c2=O)cc1 | -62 | 5 | -63* | -4 | 0 | 11
Cc1cccn2c(=O)c3c(nc12)N1CCC(Cc2ccccc2)CC1C1(C3)C(=O)N(C)C(=O)N(C)C1=O (stereo not drawn) | 56* | 9 | 10 | 6 | 0 | -1
COC(=O)C1=C(c2cccc(OCc3ccccc3)c2)C[C@@H]2CC[C@H]1N2C(=O)NCc1ccccc1C(F)(F)F | nt | 16 | nt | -18 | nt | 22
COc1ccc2c(c1)[nH]c1c(C)nccc12 | nt | 38 | nt | 50 | nt | 65*
ClCCN(CCCl)c1ccc(C=Cc2ccncn2)cc1 | nt | nt | nt | -60 | nt | -32
CCC(c1nnnn1-c1ccc(OC)cc1)N1CCC(n2c(=O)[nH]c3ccccc32)CC1 (stereo not drawn) | nt | nt | nt | 22 | nt | 7
SMILES | HSF-1 act | LMP1 NFkB inh | HSF1 inh | TROY signal inh | HSP90 refold inh | TWEAK Fn14 block
Nc1ncnc2c1ccn2[C@@H]1O[C@H](CO)[C@@H](O)[C@H]1O | -80 | 92* | -79* | 52* | nt | 95*
CN(C)[C@@H]1C(=O)C(C(N)=O)=C(O)[C@@]2(O)C(=O)C3=C(O)c4c(O)cccc4[C@@](C)(O)[C@H]3[C@H](O)[C@@H]12 | -8 | 90*! | -1 | -1 | -1 | -12
O=c1[nH]c2ccccc2n1C1CCN(C(CCc2ccccc2)c2nnnn2-c2ccc3c(c2)OCCO3)CC1 (stereo not drawn) | nt | nt | nt | 59* | nt | 70*
O=C(Nc1ccc(C(=O)O)cc1)Oc1ccc(N(CCCl)CCCl)cc1 | nt | nt | nt | -31 | nt | 8
Cc1ccccc1NC(=O)N1Cc2ccccc2-n2nncc2C1 | nt | 5 | nt | 0 | nt | -6
S=C1CN=C(c2ccccc2)c2cc(Cl)ccc2N1 | 65* | -14 | 32 | 9 | 1 | 6
C[C@]12CC[C@H](O)C[C@H]1CC[C@@H]1[C@@H]2CC[C@]2(C)C(=O)CC[C@@H]12 | nt | -5 | nt | 6 | nt | -8
CCOC(=O)[C@]12Cc3ccccc3[C@H]1N(CCC(=O)OC)C(=O)c1ccccc12 | nt | nt | nt | 17 | nt | 7
COC(=O)C1=C(c2ccc(F)cc2OCc2ccccc2)C[C@@H]2CC[C@H]1N2C(=O)NCc1cccc(C(F)(F)F)c1 | nt | 4 | nt | 0 | nt | 18
O=C(NCC1=C(c2ccc3ccccc3c2)C[C@@H]2CC[C@H]1N2Cc1ccco1)c1nccs1 | nt | 8 | nt | -4 | nt | 11
Cc1[nH]nc2ccc(-c3cncc(OC[C@@H](N)Cc4c[nH]c5ccccc45)c3)cc12 | nt | 90* | nt | 77* | nt | 98*
Nc1c(C(=O)NCc2ccco2)c2nc3ccccc3nc2n1Cc1ccccc1 | -24 | 2 | -1 | 43 | 6 | 50*
CN/C=C(/Cl)P(=O)(OC(C)C)OC(C)C | 16 | -6 | 7 | 8 | nt | 5
CC1OC(OC2CC(O)C3(CO)C4C(O)CC5(C)C(C6=CC(=O)OC6)CCC5(O)C4CCC3(O)C2)C(O)C(O)C1O (stereo not drawn) | nt | 80* | nt | 44 | nt | 92*
CN1C2CNC(=O)CC1C1CCC2C1 (stereo not drawn) | nt | 2 | nt | -1 | nt | 2
Cc1ccc(-n2nc(C)c3c2NC(=O)CSC3c2ccc3c(c2)OCO3)cc1 (stereo not drawn) | -68 | 11 | -63* | 19 | 0 | 12
CCCCCn1c(N)c(C(=O)NCCN2CCOCC2)c2nc3ccccc3nc21 | 10 | 3 | 13 | 36 | 8 | 17
CCOC(=O)[C@]12Cc3cc(C)ccc3[C@H]1N(Cc1ccccc1)C(=O)c1cc(F)c(F)cc12 | nt | nt | nt | 15 | nt | 37
O=C(NCP(=O)(Oc1ccccc1)Oc1ccccc1)OCc1ccccc1 | nt | nt | nt | 9 | nt | -1
O=C1c2ccccc2-n2nnc(-c3ccccc3)c2C2c3cc(Br)ccc3CCN12 (stereo not drawn) | nt | nt | nt | -11 | nt | -6
COc1ccc(-n2c(/C=C/c3ccc(O)cc3)nc3ccccc3c2=O)cc1 | -14 | 0 | -4 | 11 | 4 | 19
CN(C)c1ccc(/C=C/C=C/c2sc3ccccc3[n+]2C)cc1 | -2 | 21 | -8 | 20 | 1 | 41
Cc1cc(C)cc(N2C(=O)NC(=O)/C(=C\c3cccn3-c3ccc(Cl)cc3)C2=O)c1 | 9 | 4 | 4 | 53* | -1 | 103*
